Screening results: PubChem, several laboratories
The list is not random: actives were taken first. Their share in the collection is about 1.3%.
PERK inh = blocks human PERK kinase. Q9NZJ5. CHO PERK-DD fusion, SEAP luminescence translation reporter. inhibition, % at 5.6 µM. 0.17% of 220,000 active;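 active = inhibition above the mean inhibition of all tested compounds plus 3 SD, set separately per screening campaign, cut at about 2.9% in these data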;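 also: PERK kinase domain activated by AP20187 dimerizer at 100 nM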
Calpain2 inh = calpain II (pig) inhibition | purified calpain II, fluorogenic peptide substrate, 30 min | inhibition, % at 16 µM | 0.37% of 220,000 active | AID 1236;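 active = inhibition above about 50%, limit read from the data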
S1P4 antag = blocks the human S1P4 receptor. S1P4-expressing cells, antagonist mode, reporter read-out. inhibition, % at 4.98 µM. 0.26% of 220,000 active. AID 1510; in the data active = inhibition above about 29%
S1P4 agonist = human S1P4 receptor agonism; activation, % at 4.98 µM; O95977; 0.35% of 220,000 active; S1P4-expressing cell line, agonist reporter assay; in the data active = activation above about 11%
S1P3 antag = blocks the human S1P3 receptor | Q99500 | CHO S1P3 NFAT-BLA reporter, FRET fluorescence, antagonist mode | inhibition, % at 4.98 µM | 0.27% of 170,000 active;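 active = inhibition above the plate cutoff, the mean inhibition of test wells on that plate plus 3 SD, cut at about 28% in these data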;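 also: cells challenged with S1P at its EC80 of 0.8 µM; blue over green emission ratio from cleaved BLA substrate after 4 h stimulation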
Target sequence (Q99500 whole entry, looked up): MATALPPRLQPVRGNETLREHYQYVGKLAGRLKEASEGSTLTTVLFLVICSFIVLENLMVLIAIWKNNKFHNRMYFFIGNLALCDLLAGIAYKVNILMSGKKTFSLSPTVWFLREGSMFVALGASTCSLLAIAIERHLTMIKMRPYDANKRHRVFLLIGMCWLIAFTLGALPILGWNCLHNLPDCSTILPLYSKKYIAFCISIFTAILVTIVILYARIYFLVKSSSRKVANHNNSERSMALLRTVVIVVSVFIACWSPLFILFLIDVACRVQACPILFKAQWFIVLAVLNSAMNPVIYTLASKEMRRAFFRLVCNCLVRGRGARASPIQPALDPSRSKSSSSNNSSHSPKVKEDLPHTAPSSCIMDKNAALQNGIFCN
Hits are given with their value; . = inactive; / = no result given.

SMILES | PERK inh | Calpain2 inh | S1P4 antag | S1P4 agonist | S1P3 antag
COc1cccc(-c2cc(C(=O)Nc3c(C)nn(Cc4ccccc4)c3C)no2)c1 | . | . | . | . | 53.6
O=C(Nc1cc(Sc2ccccn2)cc([N+](=O)[O-])c1)c1cccc(F)c1 | . | 53 | . | . | .
O=C(COc1ccc(Cl)cc1Cl)c1ccc[nH]1 | . | . | . | . | .
CN(C)/N=C1\CCS(=O)(=O)c2sccc21 | . | . | . | . | .
Cc1cc(C(=O)NC2Cc3ccccc3C2)c(C)o1 | . | . | . | . | .
O=S(=O)(Cc1ccccc1)NCc1ccccn1 | . | . | . | . | 103
Cc1cc(NC(=O)CSc2nc(-c3cccs3)cc(C(F)(F)F)n2)no1 | . | . | . | . | .
Cc1ccccc1Cn1c(=O)n(Cc2ccco2)c(=O)c2ccccc21 | . | . | . | . | 55
Cc1ccccc1NC(=S)NCCC(c1ccccc1)c1ccccc1 | . | 78 | . | . | /
CCCc1ccc(NS(=O)(=O)c2c(C)oc(C)c2C(=O)OC)cc1 | . | . | . | . | .
O=c1nc2ccccc2c2n1CC(CN1CCN(C(c3ccccc3)c3ccccc3)CC1)N2 (stereo not drawn) | . | . | . | . | .
CCCCSC1=C(C#N)C(c2ccccc2C)CC(=O)N1 (stereo not drawn) | . | . | . | . | 102
COc1ccc(/C=C/C(=O)OCC(=O)c2c(N)n(C)c(=O)n(C)c2=O)c(OC)c1 | . | . | . | . | .
COc1ccc(NC(=O)CN2CCN(c3nc(-c4ccc(F)cc4)cs3)CC2)c(OC)c1 | . | 56 | . | . | .
COc1ccc2c(c1)CCc1c(C(=O)NCc3cccnc3)noc1-2 | . | . | . | . | 70
O=C(NC1CCCCC1)C(c1ccc(Cl)cc1)N(C(=O)c1ccccn1)c1cccnc1 (stereo not drawn) | . | . | . | . | .
CCN(CC)c1c([N+](=O)[O-])c(=O)n(CC)c2ccccc12 | . | . | . | . | .
CCOC(=O)C1=NN(c2ccccc2)C(=O)C1 | 2.9 | . | . | . | .
Cc1cccnc1NC(=O)Nc1cccc(C(F)(F)F)c1 | . | . | . | . | .
COC(=O)c1ccccc1NC(=O)N1CCN(c2ccc(F)cc2)CC1 | . | 51 | . | . | .
COc1cccc(CN(Cc2ccco2)C(c2ccc(F)cc2)c2nnnn2C(C)(C)C)c1 (stereo not drawn) | . | . | . | . | 64
O=C1CC(C(=O)Nc2ccc(Cl)cc2)n2ncnc2N1 (stereo not drawn) | . | 74 | . | . | .
CC(C)CC(N)C(=O)OCc1ccc([N+](=O)[O-])cc1 (stereo not drawn) | . | . | . | . | .
COc1ccc(CN2CCN(S(=O)(=O)c3ccc(NC(C)=O)cc3)CC2)c(OC)c1OC | . | . | . | . | .
CCCCNS(=O)(=O)c1ccc2nc(SCC(=O)Nc3ccccc3Cl)[nH]c2c1 | . | 56 | . | . | .
SMILES | PERK inh | Calpain2 inh | S1P4 antag | S1P4 agonist | S1P3 antag
CC(C)(C)NC(=O)NC(=O)CN1CCN(c2ccccc2)CC1 | . | . | . | . | .
O=[N+]([O-])c1cc(S(=O)(=O)N2CCCCCC2)ccc1Cl | . | . | 86 | . | .
CC(COc1ccccc1)N1CCC(CO)(Cc2ccccc2)CC1 (stereo not drawn) | . | . | . | . | .
CN=C1SC(CC(=O)Nc2ccccc2F)C(=O)N1C (stereo not drawn) | 4.4 | . | . | . | .
CC(C)(C)c1ccc(C(=O)NCc2cccnc2)cc1 | . | . | . | . | 75
COc1ccc(N(C)C(=O)c2oc(=O)c3ccccc3c2-c2ccc(C)cc2)c(OC)c1 | . | . | . | . | .
O=[N+]([O-])c1ccc(NC(=S)NCCc2ccc(Cl)cc2)cc1 | . | 68 | . | . | /
CC(=O)O/N=C1\C(=O)N(Cc2ccc(C)cc2)c2ccccc21 | . | 58 | . | . | .
O=C1c2cccc3cccc(c23)C(=O)N1CCCN1CCN(c2ccc(F)cc2)CC1 | . | 54 | . | . | .
O=C(Nc1nnc(-c2ccc(Cl)s2)o1)C1CC1 | . | . | . | . | .
CN(C)c1ccc(NC(=O)C2CCCN(S(=O)(=O)c3ccccc3)C2)cc1 (stereo not drawn) | . | . | . | . | .
Cc1cccc(N/C=C/C(=C(C#N)C#N)N(C)C)c1 | . | 60.4 | . | . | /
Cc1ccc2nc(Cl)c(/C=C/C(=O)c3ccco3)cc2c1 | . | . | . | . | .
COc1ccc(/C=C(\NC(=O)c2ccccc2Cl)C(=O)NCCCC(=O)O)cc1 | . | 51.9 | . | . | .
COc1ccc(CC(=O)NNC(=O)c2c(-c3ccccc3Cl)noc2C)cc1OC | . | . | . | . | .
COc1ccc(N2CCN(C(=O)CCN3C(=S)NC(C)(C)CC3C)CC2)cc1 (stereo not drawn) | . | . | . | . | .
Nc1nc2c(F)c(F)c(F)cc2s1 | . | . | . | . | .
Cc1cc(NC(=O)CSc2nc3cc(C(=O)NCCCOC(C)C)ccc3c(=O)n2Cc2ccco2)no1 | . | 61 | . | . | .
COc1cccc(-n2nc(C(N)=O)c(O)cc2=O)c1 | . | . | . | . | .
CCN(/N=C/C=C/c1ccccc1)c1cc(=O)n(C)c(=O)[nH]1 | . | 52.1 | . | . | .
NS(=O)(=O)c1ccc(CNC(=O)c2cc(-c3ccccn3)nc3ccc(Cl)cc23)cc1 | . | . | . | . | .
Cc1cccc(Cn2c(=O)n(Cc3ccco3)c(=O)c3ccccc32)c1 | . | 55 | . | . | .
CC(C)(C)NC(=O)NC(=O)CN1CCN(c2ccc(O)cc2)CC1 | . | 74 | . | . | .
C=CS(=O)(=O)c1ccc(Oc2ccc(S(=O)(=O)C=C)cc2)cc1 | . | . | . | . | 100
CS(=O)(=O)N1CCc2cc(NC(=O)c3ccc(Cl)cc3Cl)ccc21 | . | 50.4 | . | . | .
SMILES | PERK inh | Calpain2 inh | S1P4 antag | S1P4 agonist | S1P3 antag
Cc1ccc(C2C(C#N)=C(N)OC3=C2C(=O)CC(C)(C)C3)s1 (stereo not drawn) | . | . | . | . | .
O=C(Nc1cc(Sc2nc3ccccc3s2)cc([N+](=O)[O-])c1)c1ccccc1 | . | . | . | . | .
Cc1ccc(-c2noc(CN(C(=O)CCCN3C(=O)c4ccccc4C3=O)C(C)C)n2)cc1 | . | / | . | . | .
CCOC(CCc1c(C)nc(NC(C)=O)[nH]c1=O)OCC | 3.1 | . | . | . | .
Cc1cc(OCC(=O)N2CCCCCC2)ccc1[N+](=O)[O-] | . | . | . | . | .
CCOc1ccc(-c2nnn(CC(=O)NCc3ccco3)n2)cc1 | . | . | . | . | .
CCOC(=O)C1CCCN(c2c(NCCc3ccccc3)c(=O)c2=O)C1 (stereo not drawn) | . | . | . | . | .
Cc1ccc(/C=C/C(=O)OCC(=O)NCCN2C(=O)CSC2=O)o1 | 3.2 | . | . | . | .
NC(=O)C1(N2CCCCC2)CCN(S(=O)(=O)c2cc(Cl)sc2Cl)CC1 | . | . | . | . | .
